Assay outcomes (PubChem)
Shown are actives, neighbours in structure and some others; about 1.4% of the full set was active somewhere.
LYPLA2 counter = counter-screen for PME1 inhibitors: inhibitors of human LYPLA2; O95372; recombinant LYPLA2, FP-Rh probe fluorescence polarization; inhibition, % at 5.9 µM; 320,000 compounds, 0.38% hits;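 active means inhibition above the screen-wide mean plus 3 SD, limit set per campaign, cut at about 26% in these data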;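 further: 0% = LYPLA2 with DMSO and 100% = wells lacking LYPLA2 enzyme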
Target sequence (O95372 whole entry, looked up): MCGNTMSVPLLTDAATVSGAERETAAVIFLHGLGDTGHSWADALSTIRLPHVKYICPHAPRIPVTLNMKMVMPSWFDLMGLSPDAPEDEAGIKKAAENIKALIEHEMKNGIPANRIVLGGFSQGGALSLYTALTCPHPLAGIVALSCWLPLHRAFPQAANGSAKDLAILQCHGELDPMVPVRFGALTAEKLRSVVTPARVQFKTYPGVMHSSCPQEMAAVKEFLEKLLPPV
LANA-H2A inh = blocks KSHV LANA binding to histone H2A/H2B. inhibition, % (no concentration beside the values). cell-free LANA-H2A/H2B peptide, fluorescence polarization. AID 2629. 320,000 compounds, 0.6% hits. Q9QR71; in the data active means inhibition mostly above about 10%, no sharp cut-off; inactive means mostly below about 6.7%
EBNA-1 inhibitor = blocks EBNA-1 binding to DNA; EBNA-1 DNA binding, fluorescence polarization; 300,000 compounds, 0.34% hits; inhibition, % at 14.8 µM; in the data active means inhibition above about 28%
LYPLA1 inh = LYPLA1 (human) inhibition in PME1 counter-screen; inhibition, % at 5.9 µM; O75608; recombinant LYPLA1, FP-Rh probe fluorescence polarization; 320,000 compounds, 0.16% hits;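 active means inhibition above the mean of all tested compounds plus 3 SD, set per campaign, cut at about 14% in these data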;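 further: inhibitors block serine hydrolase probe labeling of LYPLA1 so polarization falls; 0% = enzyme with DMSO and 100% = wells lacking LYPLA1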
ZTA DNA inh = blocks Epstein-Barr virus ZTA, an EBNA-1 counter-screen; P03206; ZTA-DNA binding, fluorescence polarization; inhibition, % at 11 µM; 320,000 compounds, 0.15% hits; AID 2234; in the data active means inhibition above about 33%
LYPLA2 conf = LYPLA2 (human) inhibition, confirmation counter-screen; inhibition, % at 5.9 µM; recombinant LYPLA2, FP-Rh probe fluorescence polarization; shares compounds with LYPLA2 counter; 1,100 compounds, 72% hits;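 active means mean inhibition across replicates above the hit cutoff set in the primary screen, cut at about 26% in these data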;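 further: blocked labeling of the enzyme by serine hydrolase FP-Rh probe lowers polarization; 0% = enzyme with DMSO and 100% = wells lacking LYPLA2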
LYPLA2 ABPP = LYPLA2 (human) inhibition, late stage results; 150 compounds, 30% hits; AID 652029; rhLYPLA2 in mouse brain proteome, gel ABPP FP-Rh; shares compounds with LYPLA2 counter; inhibition, % at 20 µM;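 active means inhibition of LYPLA2 enzyme probe labeling above about 50%, limit read from the data; inactive means inhibition below that limit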;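 further: loss of FP-Rh probe labeling of the LYPLA2 gel band measured as band density; 0% = DMSO only control band and 100% = blank gel background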
* hit, by the source's call; nt = not tested or not shown.

SMILES	LYPLA2 counter	LANA-H2A inh	EBNA-1 inhibitor	LYPLA1 inh	ZTA DNA inh	LYPLA2 conf	others
CS(=O)(=O)N(Cc1ccccc1Cl)c1ccc(C(=O)NCc2ccccn2)cc1	-1	-1	15	0	12	nt
O=C1c2ccc(Oc3ccc4c(c3)C(=O)N(CCCO)C4=O)cc2C(=O)N1CCCO	29*	3	3	4	-11	15
O=C(Cn1cnc2ccccc2c1=O)c1ccc(Br)cc1	29*	-2	11	-6	6	42*
CC(=O)c1ccc(N2CCN(C(=O)Nc3ccc(Cl)cc3)CC2)cc1	27*	4	-1	14	10	18
CCOC(=O)N1CCN(C(c2ccc(C(C)C)cc2)c2sc3nc(C)nn3c2O)CC1 (stereo unspecified)	69*	-1	1	-1	-11	67*
Cc1ccc(CNC(=O)CCCn2c(=O)c3ccccc3n(CC(=O)NCc3ccco3)c2=O)cc1	-1	-3	1	-3	-4	nt
O=C(N/N=C/c1cccnc1)c1ccc(CN2c3cccc4cccc(c34)S2(=O)=O)cc1	-32	0	-8	-33	-7	nt
COc1cccc(OCC(=O)Nc2ccccc2C(=O)Nc2ccc(C(=O)O)cc2)c1	-7	-8	-3	-2	1	nt
CCC(C)(C)NC(=O)c1ccc2c(c1)N(CC(=O)OC)C(=O)C(C)(C)O2	-4	18*	4	-4	-7	nt
COc1ccc(C)cc1NC(=O)C1CCN(C(=O)c2ccc(C(C)(C)C)cc2)CC1	41*	5	-17	10	8	44*
COC(=O)[C@H](CC(C)C)N(Cc1ccccc1)S(=O)(=O)N(Cc1ccc(OC)cc1)[C@@H](CC(C)C)C(=O)OC	nt	-2	nt	nt	nt	nt
CCN1CCN(C(=O)c2ccc3c(c2)S(=O)(=O)c2ccccc2C3=O)CC1	40*	5	5	6	-2	44*
CC(=O)Nc1c(NC(=O)CC#N)[nH]c2c(c1=O)c(=O)n(C)c(=O)n2C	1	7	-3	0	5	nt
O=C(Nc1ccc(N2CCN(C(=O)c3ccc(Cl)cc3)CC2)cc1)c1ccc2c(c1)OCCO2	58*	4	9	4	-13	63*	LYPLA2 ABPP=24
CCOc1ccc(C(C(=O)NC(C)(C)C)N(CCOC)C(=O)CCC(=O)Nc2ccccn2)cc1 (stereo unspecified)	12	-4	17	-1	-5	nt
COc1ccc(CCNc2oc(-c3ccc(OC)c(OC)c3)nc2P(=O)(OC)OC)cc1OC	28*	13	0	1	9	-5
COc1ccc(N=C2SC(C(=O)Nc3ccc4c(c3)OCO4)CC(=O)N2C)cc1 (stereo unspecified)	53*	1	2	-2	-15	39*
Cc1cc(NC(=S)NC(=O)C2CC2)ccc1Br	-3	-3	15	3	1	nt
Cc1nc(-n2[nH]c3c(c2=O)CCCC3)[nH]c(=O)c1Cc1ccccc1	-1	4	-6	-5	5	nt
CCOC(=O)c1ccc(N2C(=O)c3cccc4c(C(=O)O)ccc(c34)C2=O)cc1	-6	-8	-17	0	-3	nt
Cc1cc(C)n(C(C)CNC(=O)c2ccc3c(c2)OCO3)n1 (stereo unspecified)	-3	-1	-12	3	-22	nt
CN(C(=O)c1ccc(NC(=O)Cc2ccc(NC(=O)C3CCCN(C(=O)CCc4ccccc4)C3)cc2)cc1)C1CC1 (stereo unspecified)	58*	0	nt	6	9	50*	LYPLA2 ABPP=46
COc1ccc(C(=O)NC(=S)Nc2cccnc2)cc1[N+](=O)[O-]	28*	-1	-6	8	-4	28*
COc1ccc(OCCn2cc(/C=C(\C#N)C(=O)NCc3ccco3)c3ccccc32)cc1	6	2	25	0	17	nt
O=[N+]([O-])c1ccc(Oc2cccc(F)c2)c2ccncc12	43*	-3	6	6	-8	44*
